Among all 16,000 compounds or so, about 4,000 (25%) were called active. Roughly 26% stayed inconclusive and do not appear here. Calls follow the shape of the dose curve; as a rule, active = well fitted curve in the direction sought with a large enough effect; inconclusive = small, poorly fitted or top-dose-only effect, or effect the other way; inactive = no such curve, though single readings can be large or run the other way. Not all results are given here.
% is scaled to controls: 0 for no effect and ±100 for the full control effect.

The target in the test is Cytochrome P450 2C9 (Homo sapiens) (UniProt P11712). The test can be described thus: Cytochrome panel assay with activity outcomes. The conditions noted are these: recombinant CYP, pro-luciferin dealkylation, luminescence, p450-cyp2c9; series mostly up to 57.1 µM.
Sequence of Cytochrome P450 2C9 (Homo sapiens) (P11712 whole entry, looked up): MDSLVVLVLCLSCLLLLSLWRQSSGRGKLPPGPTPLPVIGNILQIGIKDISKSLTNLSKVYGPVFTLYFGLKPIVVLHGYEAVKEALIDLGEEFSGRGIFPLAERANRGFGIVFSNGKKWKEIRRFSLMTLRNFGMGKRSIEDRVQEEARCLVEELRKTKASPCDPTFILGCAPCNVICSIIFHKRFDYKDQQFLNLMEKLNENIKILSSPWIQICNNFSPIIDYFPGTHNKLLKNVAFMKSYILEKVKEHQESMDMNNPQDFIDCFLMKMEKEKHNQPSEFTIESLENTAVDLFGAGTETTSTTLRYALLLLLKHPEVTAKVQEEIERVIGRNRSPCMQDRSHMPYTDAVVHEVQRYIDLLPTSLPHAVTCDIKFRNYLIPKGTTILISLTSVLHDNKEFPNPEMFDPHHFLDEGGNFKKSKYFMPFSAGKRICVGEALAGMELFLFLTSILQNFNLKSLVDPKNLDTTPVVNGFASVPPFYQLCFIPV
As for `CC(=O)OC[C@@H]1O[C@H](CCON=C(C)C)C=C[C@@H]1OC(C)=O`, the activity, negative = inhibition was 3.94% [at 11.4 µM] (inactive).
In the case of `COc1cc2nc(N3CCN(C(=O)c4ccco4)CC3)nc(N)c2cc1OC`, the activity, negative = inhibition was 15.7% [at 25.6 µM] (inactive).
Regarding `Cc1ccc(-c2ccc(/C=N\NC(=O)c3cc4c(ccc5ccccc54)o3)o2)cc1[N+](=O)[O-]`, the AC50 entry was “inactive”.
`Nc1ccccc1N=Nc1c(S(=O)(=O)O)cc2cc(S(=O)(=O)O)cc(O)c2c1O`: the activity, negative = inhibition was -15.1% [at 11.4 µM] (inactive).
For the molecule `CC(C)C(=O)N1CCN(c2ccccc2NC(=O)c2cccc(Cl)c2)CC1`, the AC50 is 14.1 µM (active).
On the same count and under the same terms, the same measure for `COc1ccc(NC(=O)CC2C(=O)N(c3cccc(OC)c3)C(=O)N2C2CCCCC2)cc1` (stereo not given): 15.8 µM (active); for `COc1ccccc1-c1cc(C(F)(F)F)nc(S(=O)(=O)CCCC(=O)NC(C)C)n1`: “inactive”.
For `N#Cc1cccc(-c2nc(NCc3ccccc3)c3ccccc3n2)c1`, the activity, negative = inhibition is -29.7% [at 2.29 µM] (inactive).
In the case of `COC(=O)c1ccc(C#CC(NP(=O)(c2ccccc2)c2ccccc2)c2ccccc2)cc1` (stereo not given), the half-maximal activity concentration (AC50) is 10 µM (active).
On to `O=C(Nc1nnc(SCc2ccc(Cl)cc2)s1)c1ccco1`, for which the AC50 was 0.562 µM (active).
Still for that read-out and setting: next, `COc1ccccc1OCCOc1ccc(/C=C2/C(=N)N3OC(C)=CC3=NC2=O)cc1OC`: “inactive”; `O=C(Nc1ccccc1)N1CCCC2(CCNCC2)C1`: “inactive”; `CC1CCN(C(=O)Nc2ccc3nsnc3c2)CC1`: 15.8 µM (active).
Consider `O=C(Nc1nnc(COc2ccc(Cl)cc2)s1)c1ccc([N+](=O)[O-])cc1`, for which the AC50 entry was “inactive”.
Same read-out and setting: next, `CN1CCN(CCc2ccc(Cl)c(Cl)c2)CC1`: “inactive”; `Cc1nonc1NC(=O)OCCN1CCOC1=O`: “inactive”.
Same read-out and setting: next, `CCOC(=O)c1c2ccc(OCC(=O)N/N=C/c3ccc(Cl)cc3)cc2n2ccccc12`: 6.31 µM (active).
On to `Cn1nc(C(F)(F)F)c(C(=O)Nc2ccc(F)cc2F)c1Sc1ccc(C(F)(F)F)cc1`, for which the AC50 is 4.47 µM (active).
In the case of `Cc1nn(CC(O)COc2ccc3c(c2)CCC3)c(C)c1Br` (stereo not given), the AC50 entry was “inactive”.
Take `Cn1c(=O)c2c(nc(C(=N)SCC(=O)O)n2C)n(C)c1=O`: the activity, negative = inhibition was -13.3% [at 11.4 µM] (inactive).
Still for that read-out and setting: the same measure for `NS(=O)(=O)c1ccc(NCc2nc3ccccc3[nH]2)cc1`: 7.25% [at 11.4 µM] (inactive); for `O=C(O)c1cc(N=Cc2ccccc2O)cc(C(=O)O)c1`: 7.44% [at 11.4 µM] (inactive).
`COC(=O)[C@@]1(Cc2ccccc2)[C@H]2c3cc(C(=O)N4CCCC4)[nH]c3C[C@H]2CN1C(=O)c1ccccc1`: the concentration at half-maximal activity (AC50) was 0.794 µM (active).
For the molecule `CCCCC(=O)OCc1cn(-c2ccc(Cl)cc2)nn1`, the AC50 was 17.8 µM (active).
With `Cc1cnc(CNc2cc(-c3ccccc3C)ncn2)cn1`, the activity, negative = inhibition was -11.2% [at 2.29 µM] (inactive).
As to `N#Cc1c(SCC(N)=O)nsc1SCc1ccccc1Cl`, the AC50 is 11.2 µM (active).
In the case of `c1ccc(C2CCC(N3CCC(N4CCCCC4)CC3)CC2)cc1` (stereo not given), the AC50 result is “inactive”.
On to `FC(F)(F)c1ccccc1-c1nc(NCc2cccs2)c2ccccc2n1`, for which the activity, negative = inhibition was -25.9% [at 2.29 µM] (inactive).
Still for that read-out and setting: next, `Cc1cnc(CNc2cc(-c3cccnc3)ncn2)cn1`: 6.31% [at 2.29 µM] (inactive).
For `COc1ccc2nc(NC(=O)CSc3nnc(C)s3)sc2c1`, the AC50 result was “inactive”.
Same read-out and setting: the same measure for `Cc1cc(Nc2ccccc2)nc(N)n1`: “inactive”.
For the molecule `Fc1ccc(Nc2ncncc2-c2ccccc2C(F)(F)F)cc1`, the activity, negative = inhibition is -4.04% [at 2.29 µM] (inactive).
Still for that read-out and setting: the same measure for `c1ccc2sc(SCSc3nc4ccccc4s3)nc2c1`: -1.3% [at 11.4 µM] (inactive).
`Cc1ccc(C(=O)N/N=C/c2ccc([N+](=O)[O-])s2)cc1`: the AC50 result was “inactive”.
For the molecule `O=C(NCc1nc2ccccc2[nH]1)[C@H]1C[C@@H]1[C@H](NP(=O)(c1ccccc1)c1ccccc1)c1ccccc1`, the half-maximal activity concentration (AC50) was 12.6 µM (active).
On to `COCCn1c(=O)[nH]c2cc(C(=O)N3CCN(c4ccccc4OC)CC3)ccc2c1=O`, for which the AC50 was 7.94 µM (active).
Turning to `[O-][N+](CCO)(CCO)c1ncnc2nc[nH]c12`, the activity, negative = inhibition was 27.7% [at 11.4 µM] (inactive).
The same measure, in the same setting: next, `Cc1ccc(S(=O)(=O)N[C@H]2COC(=O)C/C=C\[C@@H](C)[C@H](NS(=O)(=O)c3ccc(C)cc3)COC(=O)C/C=C\[C@H]2C)cc1`: 0.307% [at 11.4 µM] (inactive).
Take `CC[C@@H]1OC(=O)[C@H](C)[C@H](O[C@@H]2C[C@](C)(OC)[C@H](O)[C@H](C)O2)[C@H](C)[C@H](O[C@@H]2O[C@@H](C)C[C@@H](N(C)C)[C@@H]2O)[C@](C)(O)C[C@H](C)C(=NOCOCCOC)[C@H](C)[C@H](O)[C@]1(C)O`: the AC50 entry was “inactive”.
The same measure, in the same setting: the same measure for `CCC/C=C(\CCC)C(NS(=O)(=O)c1cccs1)c1ccc(C(=O)OC)cc1` (stereo not given): 2 µM (active).
Still for that read-out and setting: the same measure for `Cc1ccc(NC(=O)C2C3CCCC2C3c2ccccc2)cc1C` (stereo not given): “inactive”.
As to `CC(NC(=O)CCSc1nc(-c2ccc3c(c2)OCO3)cc(C(F)(F)F)n1)c1ccccc1` (stereo not given), the AC50 was 2 µM (active).
In the case of `Cn1c(SCC(=O)c2ccc3c(c2)Cc2ccccc2-3)nnc1-c1ccccc1`, the AC50 is 8.91 µM (active).
Turning to `Cc1cc(N2CCOCC2)nc2ccc(Cc3ccc4nc(N5CCOCC5)cc(C)c4c3)cc12`, the AC50 was 3.98 µM (active).
Regarding `COc1ccc(CN(C(=O)Cc2cccs2)C(C(=O)NC2CCCC2)c2ccncc2)cc1` (stereo not given), the concentration at half-maximal activity (AC50) is 5.01 µM (active).
The same measure, in the same setting: the same measure for `COC(=O)c1ccccc1-c1ccc(/C=C2\C(=O)N(c3ccccc3)N=C2c2ccccc2)o1`: 5.62 µM (active).
`N=C(N)SCCN`: the AC50 result was “inactive”.
Consider `Cc1cc(C)n(Cc2ccc(NC(=O)c3ccc(COc4ccccc4Br)cc3)cc2)n1`, for which the AC50 is 1.12 µM (active).
Consider `O=C(O)c1c(-c2c3ccc(=O)cc-3oc3cc(O)ccc23)cc2ccccc2c1-c1ccccc1`, for which the activity, negative = inhibition was 13% [at 11.4 µM] (inactive).
`COc1cccc(Cn2c(=O)c(-c3cccs3)nc3cnc(N(C)C)nc32)c1`: the AC50 entry is “inactive”.
Still for that read-out and setting: the same measure for `Clc1ccc2c(c1)C(N1CCNCC1)=Nc1ccccc1O2`: “inactive”; for `O=C(c1cccc(F)c1)N1CCC2(CCN(Cc3ccncc3)CC2)CC1`: 2.51 µM (active); for `O=C(NCCCc1ccccc1)c1cccs1`: 15.8 µM (active).
On the same count and under the same terms, the same measure for `Cn1c(=O)c(-c2cccc(C#N)c2)nc2cnc(Oc3ccccc3)nc21`: “inactive”; for `CCOc1ccc(N(CC(=O)NCc2ccc(OC)cc2)S(=O)(=O)c2c(C)noc2C)cc1`: “inactive”; for `CN(Cc1ccccc1)c1nc(-c2ccc([N+](=O)[O-])cc2)nc2ccccc12`: 0.501 µM (active).
Take `c1cncc(-c2nc(N3CCNCC3)c3ccccc3n2)c1`: the activity, negative = inhibition was -1.35% [at 2.29 µM] (inactive).
For `CN1CCc2c(c3c(n2C)CCN(C)[C@H]3c2ccccc2F)[C@@H]1c1ccccc1F`, the AC50 result is “inactive”.
On to `COc1ccccc1CN1CCC2(CC1)CCN(S(C)(=O)=O)CC2`, for which the AC50 result is “inactive”.
On the same count and under the same terms, next, `C=CCN1C(=CCO)[C@H]2C[C@H]3[C@@H]1CC[C@@]31c3ccccc3N3C=C4[C@@H]5N(/C=C/2[C@H]31)c1ccccc1[C@]51CC[C@H]2[C@H]1C[C@@H]4/C(=C/CO)N2CC=C`: “inactive”; `COC(=O)c1cc(=O)n(C2CC2)c(=NC2CC2)s1`: “inactive”.
Consider `CC(=O)N(CC(O)CN(C(C)=O)c1c(I)c(C(=O)NC[C@@H](O)CO)c(I)c(C(=O)NC[C@@H](O)CO)c1I)c1c(I)c(C(=O)NC[C@@H](O)CO)c(I)c(C(=O)NC[C@@H](O)CO)c1I`, for which the activity, negative = inhibition is 17.2% [at 25.6 µM] (inactive).
On the same count and under the same terms, next, `CS(=O)(=O)Nc1cccc(-c2ccc3ncnc(NC4CCNCC4)c3c2)c1`: -5.87% [at 2.29 µM] (inactive).
As to `CC(=O)N1N=C(c2cccc([N+](=O)[O-])c2)OC1c1ccccc1Cl` (stereo not given), the AC50 was 0.891 µM (active).
Same read-out and setting: the same measure for `COc1ccccc1OCCCOc1ccc([N+](=O)[O-])cc1Cl`: 11.2 µM (active).
On the same count and under the same terms, next, `CCN(CC)CCNC(=O)c1cc(S(C)(=O)=O)ccc1OC`: “inactive”.
On to `CC(=O)NCCNc1ncnc2ccc(-c3ccc(C(=O)N(C)C)cc3)cc12`, for which the activity, negative = inhibition is 3.47% [at 2.29 µM] (inactive).
Same read-out and setting: next, `O=C(O)[C@@H]1[C@@H](C(=O)NCc2ccncc2)[C@@H]2C=C[C@@H]1O2`: -12.4% [at 11.4 µM] (inactive).
`CC(=O)Nc1ccc(S(=O)(=O)NCCc2ccc(F)cc2)cc1`: the AC50 result is “inactive”.
Consider `CCc1noc(N)c1C(=O)Nc1ccc(F)c(Cl)c1`, for which the AC50 is 14.1 µM (active).
Consider `CC(=O)Nc1ccccc1C(=O)C(=O)O`, for which the AC50 result was “inactive”.
`CCSC[C@@H](N)C(=O)O`: the activity, negative = inhibition was 4.58% [at 11.4 µM] (inactive).
As for `CN(C)CN1CSC(=S)N(CN(C)C)C1`, the AC50 is 3.16 µM (active).
Same read-out and setting: the same measure for `Cn1cccc1C(=O)N1CCC[C@@]2(CCN(Cc3ccc(C#N)cc3)C2)C1`: “inactive”.
`CCSc1nnc2n(N)c(=O)c3ccccc3n12`: the AC50 entry is “inactive”.
For `CC(C/C=N/NC(=O)COc1cc(Cl)ccc1Cl)c1ccccc1` (stereo not given), the concentration at half-maximal activity (AC50) is 10 µM (active).
Take `Cc1noc(C)c1-c1ccc2ncnc(NCc3cccnc3)c2c1`: the activity, negative = inhibition was -6.6% [at 2.29 µM] (inactive).
In the case of `CCN1C(=O)[C@H]2[C@H]3[C@H](O)[C@H](O)C/C(=N/OCC(C)C)[C@H]3CC[C@@H]2C1=O`, the activity, negative = inhibition is -3.02% [at 11.4 µM] (inactive).
Take `CN(C)CCn1c(CO)nc2c1c(=O)n(C)c(=O)n2C`: the activity, negative = inhibition is 0.0092% [at 11.4 µM] (inactive).
Consider `Cc1ccccc1OC1C(=O)N(Cc2ccc3c(c2)OCO3)C1c1sccc1C` (stereo not given), for which the half-maximal activity concentration (AC50) was 7.94 µM (active).
Regarding `CCn1ccnc1C[C@@H]1COc2ccccc2O1`, the AC50 entry is “inactive”.
Same read-out and setting: the same measure for `Cc1nn(CC(=O)NCCN2CCOCC2)c(C)c1[N+](=O)[O-]`: “inactive”.
With `Cc1ccc(N(C(=O)c2csnn2)C(C(=O)NC(C)(C)C)c2cccs2)cc1` (stereo not given), the AC50 result is “inactive”.
The same measure, in the same setting: next, `O=c1c(-c2cccc(Cl)c2)nc2cncnc2n1Cc1ccccc1`: 1.26 µM (active).
For `OC(CN1CCCCC1)CN1CCCCC1`, the AC50 result is “inactive”.
For the molecule `CN1CCN(c2ncc3nc(-c4cc(F)cc(F)c4)c(=O)n(Cc4cccs4)c3n2)CC1`, the AC50 result is “inactive”.
Still for that read-out and setting: next, `COc1cc(OC)c2nc(C)c3c(c2c1)N(c1ccc(O)cc1)CC3`: “inactive”.
As to `CCN(CC)CC#CCC(C)(c1ccccc1)c1ccccc1`, the AC50 is 15.8 µM (active).
Turning to `CCC(C(=O)Nc1cccc(C(F)(F)F)c1)c1ccccc1` (stereo not given), the concentration at half-maximal activity (AC50) is 2.82 µM (active).
For `OC1(c2ccc(OC(F)F)cc2)CSC(=Nc2cccnc2)N1C1CC1` (stereo not given), the AC50 is 5.01 µM (active).
